Rows were chosen to be rich in hits. Some 2.8% of all compounds tested hit in one or more screens of this group.
SENP7 inh: inhibitors of human SENP7 protease | Q9BQF6 | recombinant SENP7, Z-RLRGG-aminoluciferin luminescence, 40 min | inhibition, % at 5 µM | actives 1.5% (n = 330,000) | AID 434973;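 active means inhibition above about 50% at the single test dose, limit read from the data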
Platelet DG rel: modulates dense granule release in human platelets. inhibition, %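 (compounds screened at 7.5 µM in platelet-rich plasma)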. actives 0.22% (n = 300,000). human platelet-rich plasma, SFLLRN dense granule ATP release, luminescence;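 active means mean replicate score, as percent of positive control, at or above 50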
HSP90 inh: blocks HSP90-mediated luciferase refolding in reticulocyte lysate. Rabbit reticulocyte lysate, luciferase refolding luminescence, 3 h. inhibition, % at 5.6 µM. actives 0.91% (n = 290,000). AID 1789;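 active means inhibition above the screen-wide mean plus 3 SD, computed separately per campaign, cut at about 16% in these data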;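 further: inhibitors lower the luminescence because luciferase stays unfolded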
SENP8 block-1: blocks human SENP8 cleavage of Nedd8 substrate; inhibition, % at 20 µM; recombinant SENP8, Nedd8 substrate fluorescence; Q96LD8; actives 0.64% (n = 360,000); in the data active means inhibition mostly above about 40%, no sharp cut-off; inactive means mostly below about 27%
Target sequence (Q96LD8 whole entry, looked up): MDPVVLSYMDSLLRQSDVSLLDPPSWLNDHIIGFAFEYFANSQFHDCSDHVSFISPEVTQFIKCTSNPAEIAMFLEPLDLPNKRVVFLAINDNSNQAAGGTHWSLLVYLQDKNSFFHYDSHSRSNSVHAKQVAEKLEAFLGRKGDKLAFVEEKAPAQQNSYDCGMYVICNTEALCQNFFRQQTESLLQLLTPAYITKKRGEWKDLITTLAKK
SENP8 block-2: blocks the human protease SENP8; inhibition, % at 10 µM; purified SENP8, Z-RLRGG-aminoluciferin cleavage, luminescence; Q96LD8; actives 1.2% (n = 330,000); in the data active means inhibition above about 50%
SENP6 inh: blocks the human protease SENP6; Q9GZR1; Recombinant SENP6 catalytic domain, aminoluciferin luminescence; inhibition, % at 10 µM; actives 1.8% (n = 330,000); AID 2599;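 active means inhibition above about 50% at the single tested dose, limit read from the data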
Target sequence (Q9GZR1 628-1112 limits assumed): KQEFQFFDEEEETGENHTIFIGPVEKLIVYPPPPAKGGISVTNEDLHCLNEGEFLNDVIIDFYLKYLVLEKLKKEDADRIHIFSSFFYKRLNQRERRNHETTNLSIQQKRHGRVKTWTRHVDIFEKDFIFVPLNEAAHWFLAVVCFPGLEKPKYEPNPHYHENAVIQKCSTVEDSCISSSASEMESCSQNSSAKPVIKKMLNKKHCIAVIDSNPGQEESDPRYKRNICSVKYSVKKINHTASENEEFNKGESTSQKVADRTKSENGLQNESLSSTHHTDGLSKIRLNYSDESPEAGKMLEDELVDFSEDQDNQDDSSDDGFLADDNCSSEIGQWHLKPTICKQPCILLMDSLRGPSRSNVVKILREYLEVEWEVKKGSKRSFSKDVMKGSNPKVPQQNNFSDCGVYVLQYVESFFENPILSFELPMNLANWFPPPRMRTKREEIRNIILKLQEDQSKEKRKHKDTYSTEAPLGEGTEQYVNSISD
SENP8 conf: confirmation of human SENP8 protease inhibitors | shares compounds with SENP7 inh | inhibition, % at 12.5 µM | actives 40% (n = 6,200) | Recombinant SENP8, Z-RLRGG-aminoluciferin luminescence, 60 min;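 active means mean inhibition across replicates above about 50%, limit read from the data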
SENP6 confirm: confirmation of human SENP6 protease inhibitors; shares compounds with SENP7 inh; recombinant SENP6, Z-RLRGG-aminoluciferin luminescence; inhibition, % at 12.5 µM; actives 58% (n = 6,200)
SENP7 conf: human SENP7 inhibition, confirmed; inhibition, % at 12.5 µM; recombinant SENP7, Z-RLRGG-aminoluciferin luminescence, 40 min; AID 488917; shares compounds with SENP7 inh; actives 69% (n = 6,200)
Casp3 SENP sel: inhibits human caspase-3 in SENP selectivity test; shares compounds with SENP7 inh; AID 488918; inhibition, % at 12.5 µM; purified caspase-3, Z-DEVD-aminoluciferin luminescence, 60 min; actives 60% (n = 6,200);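 active means mean inhibition above about 50%, limit read from the data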
Luc interf: counter-screen for SENP inhibitors: luminescence interference | shares compounds with SENP7 inh | Pre-incubated SENP8/Z-RLRGG-aminoluciferin, luciferase luminescence interference | inhibition, % at 12.5 µM | actives 39% (n = 6,200);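 active means mean inhibition above about 50% when retested at one dose, limit read from the data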
Each line names hits and unclear results; the compound was inactive in the other large screens (follow-up assays come after a bar, where shown).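 How the source made its calls, unless noted: active means mean inhibition above about 50% in the one-dose retest (limit read from the data); inactive means the rest.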

Cc1cc(C)c(NC(=O)CN(C)C(=O)CNC(=O)c2cccs2)c(C)c1	none (no result: Platelet DG rel, HSP90 inh)
CCOc1ccc(Nc2nc(N)nc(CCl)n2)cc1	none
CCCOc1ccc(-c2nnc(-c3ccco3)o2)cc1	SENP7 inh 87.4, SENP8 block-2 78.4 | SENP8 conf inactive | SENP6 confirm inactive | SENP7 conf 59.1 | Casp3 SENP sel inactive | Luc interf inactive
CN(C)S(=O)(=O)c1cc(NC(=O)COC(=O)CC2Sc3ccccc3NC2=O)ccc1Cl (stereo not given)	none (no result: Platelet DG rel, HSP90 inh)
COc1cccc(C(=O)Nc2ccc(-c3nnc(-c4ccco4)o3)cc2)c1	none
Cc1cc(O)ccc1Nc1nc(-c2cccs2)cs1	SENP8 block-2 69.9, SENP6 inh 70.4 | SENP8 conf inactive | SENP6 confirm 94.7 | SENP7 conf 100.5 | Casp3 SENP sel 78.4 | Luc interf 94.2
Cn1c(=O)c2c(-c3ccccc3)n(-c3cccc(O)c3)cc2n(C)c1=O	none (no result: SENP7 inh, Platelet DG rel, HSP90 inh, SENP8 block-2, SENP6 inh)
OC(c1ccc(OCc2ccccc2)cc1)c1nnc(-c2ccccc2)o1 (stereo not given)	SENP6 inh 50.2 | SENP8 conf inactive | SENP6 confirm inactive | SENP7 conf 56.0 | Casp3 SENP sel inactive | Luc interf inactive
C=CCNc1nc(C(=O)OCC(=O)Nc2ccccc2C(F)(F)F)cs1	none (no result: Platelet DG rel, HSP90 inh)
FC(F)(F)c1cc(Cl)c2nc(-c3ccccc3)cn2c1	SENP7 inh 86.8, SENP8 block-2 76.0, SENP6 inh 83.3 | SENP8 conf inactive | SENP6 confirm 81.3 | SENP7 conf 94.4 | Casp3 SENP sel 68.7 | Luc interf inactive
Cc1nc2cc(NC(=O)Nc3cccc4ccccc34)ccc2n1C	SENP7 inh 80 | SENP8 conf inactive | SENP6 confirm inactive | SENP7 conf 74 | Casp3 SENP sel 71 | Luc interf inactive
N/C(=N\OC(=O)c1cccs1)c1ccccc1	SENP7 inh 99, SENP8 block-2 91 | SENP8 conf 93 | SENP6 confirm 95 | SENP7 conf 101 | Casp3 SENP sel 97 | Luc interf 93
COc1ccc(-c2nnc(-c3ccc(F)cc3)o2)cc1	SENP7 inh 68.8, SENP8 block-2 56.5, SENP6 inh 57.8 | SENP8 conf inactive | SENP6 confirm inactive | SENP7 conf inactive | Casp3 SENP sel inactive | Luc interf inactive
Cc1ccc(-n2nc3ccc(NC(=O)C(C)C)cc3n2)cc1	SENP7 inh 80, SENP6 inh 76 | SENP8 conf inactive | SENP6 confirm inactive | SENP7 conf inactive | Casp3 SENP sel inactive | Luc interf inactive
COc1ccc(NC(=O)C(c2ccccc2)n2c(=O)c(-c3ccco3)nc3ccccc32)cc1 (stereo not given)	none (no result: SENP7 inh, Platelet DG rel, HSP90 inh, SENP8 block-2, SENP6 inh)
COc1ccc(/C=N/N2CCN(c3ccccc3OC)CC2)cc1OC	none
CCc1cc(=O)oc2c(C)c(OC(C)C(=O)NCCCn3ccnc3)ccc12 (stereo not given)	none
CCC12CN3CC(CC)(CN(C1)C3c1ccc([N+](=O)[O-])o1)C2=O (stereo not given)	none
O=C(Nc1ccc2c(c1)OCCO2)C(C1CC1)n1c(=O)c(-c2cc3ccccc3[nH]2)nc2ccccc21 (stereo not given)	none (no result: SENP7 inh, Platelet DG rel, HSP90 inh, SENP8 block-2, SENP6 inh)
O=C(Nc1scc(-c2ccc(F)cc2)c1C(=O)O)c1ccco1	SENP8 block-2 71, SENP6 inh 86 | SENP8 conf inactive | SENP6 confirm 77 | SENP7 conf 93 | Casp3 SENP sel 87 | Luc interf 81
O=c1cc(-c2ccc(C(F)(F)F)cc2)oc2ccccc12	none (no result: Platelet DG rel, HSP90 inh)
COc1cccc(-c2csc(NC3OC(=O)c4c3ccc(OC)c4OC)n2)c1 (stereo not given)	none
Cc1nn2cc(-c3cccc(Cl)c3)cnc2c1Br	SENP7 inh 81 | SENP8 conf inactive | SENP6 confirm inactive | SENP7 conf inactive | Casp3 SENP sel inactive | Luc interf inactive
Cc1ccc(C)c(N2CC(C(=O)OCC(=O)Nc3cc(C)on3)CC2=O)c1 (stereo not given)	none
Cc1ccc(CN2CC(C(=O)Nc3ncccc3C)CC2=O)cc1 (stereo not given)	none
COc1cccc(/C=N/Nc2ccccc2C(=O)O)c1O	SENP7 inh 79, SENP8 block-2 88, SENP6 inh 93 | SENP8 conf 94 | SENP6 confirm 94 | SENP7 conf 99 | Casp3 SENP sel 92 | Luc interf 93
COc1cccc(/C=N/NC(=O)c2cccs2)c1	SENP7 inh 62, SENP6 inh 55 | SENP8 conf 54 | SENP6 confirm 50 | SENP7 conf 84 | Casp3 SENP sel 71 | Luc interf 64
Cc1ccc(CCN2CC(C(=O)NCc3ccc4c(c3)OCO4)CC2=O)cc1 (stereo not given)	SENP6 inh 66.8 | SENP8 conf inactive | SENP6 confirm inactive | SENP7 conf inactive | Casp3 SENP sel inactive | Luc interf inactive
CCN(CC)c1ccc(C(=O)NNC(=O)Cn2c(=O)cnc3ccccc32)cc1	none (no result: SENP7 inh, Platelet DG rel, HSP90 inh, SENP8 block-2, SENP6 inh)
COc1cccc(-c2nnc(-c3ccccc3[N+](=O)[O-])o2)c1	SENP7 inh 50 | SENP8 conf inactive | SENP6 confirm inactive | SENP7 conf 67 | Casp3 SENP sel inactive | Luc interf inactive
O=C(Oc1ccc(Br)cc1C(=S)N1CCCC1)c1ccccc1Cl	none
Cc1cccnc1NC(=O)c1sc2ccccc2c1Cl	none
O=[N+]([O-])c1cc(Br)cc(/C=N/n2cnnc2)c1O	none
O=C(Nc1ccc(Nc2ccccc2)cc1)c1ccc(Cl)cc1Cl	none (no result: HSP90 inh)
CC(C)S(=O)(=O)c1csc(C(=O)Nc2ccc(F)cc2)c1N	SENP7 inh 98, Platelet DG rel 57, SENP8 block-2 92, SENP6 inh 98 | SENP8 conf 96 | SENP6 confirm 97 | SENP7 conf 102 | Casp3 SENP sel 97 | Luc interf 87
C[C@H]1CN([C@@H](C)CO)S(=O)(=O)c2ccc(Br)cc2O[C@H]1CN(C)C(=O)c1cccnc1	none (no result: SENP7 inh, Platelet DG rel, HSP90 inh, SENP8 block-2, SENP6 inh)
